For six molecules, outcome and AC50 results are on record in PubChem BioAssay (EPA / NIEHS).

Read-out in experiment [1]: Matrix Metallopeptidase 1 (MMP1), MMP1 (gene 4312)
The experiment can be described thus: BSK_MyoF_MMP1: BioMAP Diversity Plus: MyoF Assay for Matrix Metallopeptidase 1 (MMP1) Biomarker Activity (AID 2284268). The note with it: primary human lung fibroblasts. A digest of the protocol:
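Cells: human lung fibroblasts. Exposure: 24 h chemical dosing. Detection: ELISA for MMP1. Analysis: upward fitting against DMSO negative control.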

Read-out in experiment [2]: TIMP metallopeptidase inhibitor 1 (TIMP1), TIMP1 (gene 7076)
The experiment can be described thus: BSK_MyoF_TIMP1: BioMAP Diversity Plus: MyoF Assay for TIMP metallopeptidase inhibitor 1 (TIMP1) Biomarker Activity (AID 2284269). The conditions noted are these: primary human lung fibroblasts. A digest of the protocol: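 ELISA quantified TIMP-1 levels after 24 h dosing of primary human lung fibroblasts, with DMSO as baseline. Parallel SRB total protein staining (0.1% SRB after TCA fixation, 560 nm) flagged overt cytotoxicity.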

Read-out in experiment [3]: Matrix Metallopeptidase 1 (MMP1), MMP1 (gene 4312)
The experiment can be described thus: BSK_BF4T_MMP1: BioMAP Diversity Plus: BF4T Assay for Matrix Metallopeptidase 1 (MMP1) Biomarker Activity (AID 2284270). The note with it: primary human bronchial epithelial cells with fibroblasts. A digest of the protocol: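 Co-culture of human bronchial epithelial cells and dermal fibroblasts; MMP-1 levels measured by ELISA 24 hours after chemical dosing, relative to DMSO. Cytotoxicity checked in parallel cultures by SRB total-protein staining.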

Read-out in experiment [4]: Matrix Metallopeptidase 3 (MMP3), MMP3 (gene 4314)
Nature of the experiment: BSK_BF4T_MMP3: BioMAP Diversity Plus: BF4T Assay for Matrix Metallopeptidase 3 (MMP3) Biomarker Activity (AID 2284271). The note with it: primary human bronchial epithelial cells with fibroblasts. A digest of the protocol: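 Co-culture of human bronchial epithelial cells and dermal fibroblasts dosed 24 h; MMP-3 measured by ELISA, positive-direction fit versus DMSO. Cytotoxicity tracked by SRB total-protein staining (560 nm) in parallel cultures.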

Read-out in experiment [5]: Tissue plasminogen activator (tPA), PLAT (gene 5327)
The experiment can be described thus: BSK_BF4T_tPA: BioMAP Diversity Plus: BF4T Assay for Tissue plasminogen activator (tPA) Biomarker Activity (AID 2284272). The conditions noted are these: primary human bronchial epithelial cells with fibroblasts. An outline of the steps:
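tPA level quantified by ELISA at 24 h post-treatment in bronchial epithelial/dermal fibroblast co-cultures, gain of signal scored against DMSO baseline. Parallel cultures stained with 0.1% SRB (560 nm) to flag overt cytotoxicity.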

Read-out in experiment [6]: Plasminogen Activator Inhibitor-1 (PAI1), SERPINE1 (gene 5054)
Nature of the experiment: BSK_BF4T_PAI1: BioMAP Diversity Plus: BF4T Assay for Plasminogen Activator Inhibitor-1 (PAI1) Biomarker Activity (AID 2284273). The note with it: primary human bronchial epithelial cells with fibroblasts. A digest of the protocol: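 Co-culture of human bronchial epithelial cells and dermal fibroblasts exposed to compound for 24 h. PAI-1 measured by ELISA; activity fitted in positive direction versus DMSO. Parallel SRB staining assessed overt cytotoxicity.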

Experiment [7] in a line: BSK_BF4T_SRB: Viability Assessment in the BioMAP Diversity Plus: BF4T Assay (AID 2284274). The note with it: primary human bronchial epithelial cells with fibroblasts. A digest of the protocol: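 Co-culture of human bronchial epithelial cells and dermal fibroblasts (BioMAP BF4T) exposed 24 h. Total protein by sulforhodamine B staining (0.1% SRB after 10% TCA fixation, 560 nm) in parallel cultures; fitted vs DMSO.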

Read-out in experiment [8]: urokinase Plasminogen Activator (uPA), PLAU (gene 5328)
The experiment can be described thus: BSK_BF4T_uPA: BioMAP Diversity Plus: BF4T Assay for urokinase Plasminogen Activator (uPA) Biomarker Activity (AID 2284275). The note with it: primary human bronchial epithelial cells with fibroblasts. A digest of the protocol:
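Co-culture of human bronchial epithelial cells and dermal fibroblasts; uPA quantified by ELISA 24 hours after dosing, fitted relative to DMSO. Parallel SRB total-protein staining assessed overt cytotoxicity.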

Read-out in experiment [9]: Matrix Metallopeptidase 9 (MMP9), MMP9 (gene 4318)
Nature of the experiment: BSK_BF4T_MMP9: BioMAP Diversity Plus: BF4T Assay for Matrix Metallopeptidase 9 (MMP9) Biomarker Activity (AID 2284276). The note with it: primary human bronchial epithelial cells with fibroblasts. An outline of the steps:
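Co-culture of human bronchial epithelial cells and dermal fibroblasts dosed for 24 h; MMP-9 quantified by ELISA and fitted upward versus DMSO. Cytotoxicity monitored in parallel cultures by SRB total-protein staining at the biomarker time point.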

Read-out in experiment [10]: Interleukin-8 (IL8), CXCL8 (gene 3576)
Nature of the experiment: BSK_IMphg_IL8: BioMAP Diversity Plus: IMphg Assay for Interleukin-8 (IL8) Biomarker Activity (AID 2284277). The note with it: primary human endothelial cells with macrophages. A digest of the protocol: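 Co-culture of human venular endothelial cells and macrophages exposed to chemicals for 24 h; IL-8 quantified by ELISA and compared against the DMSO baseline, with SRB total-protein staining in parallel cultures for cytotoxicity.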

Read-out in experiment [11]: Intercellular Adhesion Molecule 1 (ICAM1), ICAM1 (gene 3383)
Nature of the experiment: BSK_BE3C_ICAM1: BioMAP Diversity Plus: BE3C Assay for Intercellular Adhesion Molecule 1 (ICAM1) Biomarker Activity (AID 2284278).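 Further: cell-surface ICAM-1 protein level quantified by ELISA.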 The note with it: primary human bronchial epithelial cells. An outline of the steps:
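Primary human bronchial epithelial cells were exposed to compound for 24 h, after which cell-surface ICAM-1 was quantified by ELISA. Activity was fitted in the gain-of-signal direction against DMSO as negative control and baseline.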

Read-out in experiment [12]: Interferon-inducible T-cell alpha chemoattractant (ITAC), CXCL11 (gene 6373)
Nature of the experiment: BSK_BE3C_ITAC: BioMAP Diversity Plus: BE3C Assay for Interferon-inducible T-cell alpha chemoattractant (ITAC) Biomarker Activity (AID 2284279). The conditions noted are these: primary human bronchial epithelial cells. An outline of the steps: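 ELISA for I-TAC in primary human bronchial epithelial cultures 24 h post-treatment, fitted relative to DMSO baseline in positive direction. Cytotoxicity checked in parallel cultures by sulforhodamine B protein staining.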

Read-out in experiment [13]: Interleukin-8 (IL8), CXCL8 (gene 3576)
Nature of the experiment: BSK_BE3C_IL8: BioMAP Diversity Plus: BE3C Assay for Interleukin-8 (IL8) Biomarker Activity (AID 2284280). The conditions noted are these: primary human bronchial epithelial cells. A digest of the protocol:
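Primary human bronchial epithelial cells (BE3C system) exposed 24 h; IL-8 measured by ELISA and fitted in positive direction versus DMSO. Overt cytotoxicity assessed by SRB total-protein staining in parallel cultures.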

Read-out in another experiment: KRT18 (gene 3875)
The experiment can be described thus: BSK_BE3C_Keratin818: BioMAP Diversity Plus: BE3C Assay for Keratin 818 Biomarker Activity (AID 2284282). The conditions noted are these: primary human bronchial epithelial cells. A digest of the protocol: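 Human primary bronchial epithelial cells in the BE3C system were exposed to test chemical for 24 h, then Keratin 8/18 was quantified by ELISA. Activity was fitted in the positive direction against DMSO as negative control and baseline.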

Read-out in experiment [14]: Matrix Metallopeptidase 9 (MMP9), MMP9 (gene 4318)
Nature of the experiment: BSK_BE3C_MMP9: BioMAP Diversity Plus: BE3C Assay for Matrix Metallopeptidase 9 (MMP9) Biomarker Activity (AID 2284283). The conditions noted are these: primary human bronchial epithelial cells. A digest of the protocol: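 ELISA read-out of MMP-9 after 24 h compound exposure of human lung bronchial epithelial primary cells (BE3C). Fit in gain direction vs DMSO negative control; total protein by SRB in parallel cultures flagged overt cytotoxicity.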

Read-out in experiment [15]: Plasminogen activator inhibitor-1 (PAI1), SERPINE1 (gene 5054)
Nature of the experiment: BSK_CASM3C_PAI1: BioMAP Diversity Plus: CASM3C Assay for Plasminogen activator inhibitor-1 (PAI1) Biomarker Activity (AID 2284284).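 Further: PAI-1 protein level measured by ELISA 24 h after dosing.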 The conditions noted are these: primary human coronary artery smooth muscle cells.

Read-out in experiment [16]: Vascular cell adhesion molecule 1 (VCAM1), VCAM1 (gene 7412)
The experiment can be described thus: BSK_IMphg_VCAM1: BioMAP Diversity Plus: IMphg Assay for Vascular cell adhesion molecule 1 (VCAM1) Biomarker Activity (AID 2284286). The conditions noted are these: primary human endothelial cells with macrophages. A digest of the protocol:
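Human venular endothelial cells co-cultured with macrophages; VCAM-1 quantified by ELISA 24 h after dosing, fitted in the positive direction against DMSO. Cytotoxicity was checked in parallel cultures by SRB total-protein staining (0.1% SRB after 10% TCA fixation, 560 nm).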

Read-out in experiment [17]: Intercellular Adhesion Molecule 1 (ICAM1), ICAM1 (gene 3383)
The experiment can be described thus: BSK_hDFCGF_ICAM1: BioMAP Diversity Plus: hDFCGF Assay for Intercellular Adhesion Molecule 1 (ICAM1) Biomarker Activity (AID 2284287). The note with it: primary human foreskin fibroblasts. An outline of the steps:
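Primary human foreskin fibroblasts (hDFCGF system) dosed with chemical; ICAM-1 quantified by ELISA at 24 h relative to DMSO. Parallel SRB total-protein staining to assess overt cytotoxicity.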

Read-out in experiment [18]: Interleukin-1 alpha (IL1a), IL1A (gene 3552)
Nature of the experiment: BSK_IMphg_IL1a: BioMAP Diversity Plus: IMphg Assay for Interleukin-1 alpha (IL1a) Biomarker Activity (AID 2284290). The conditions noted are these: primary human endothelial cells with macrophages. A digest of the protocol: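 Human venular endothelial cells co-cultured with macrophages, IMphg system. IL-1α is measured by ELISA 24 h after dosing and fitted in the positive direction against DMSO. Cytotoxicity is assessed by SRB staining of parallel cultures.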

Read-out in experiment [19]: Macrophage colony-stimulating factor (MCSF), CSF1 (gene 1435)
The experiment can be described thus: BSK_IMphg_MCSF: BioMAP Diversity Plus: IMphg Assay for Macrophage colony-stimulating factor (MCSF) Biomarker Activity (AID 2284293). The conditions noted are these: primary human endothelial cells with macrophages. A digest of the protocol:
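Co-culture of human venular endothelial cells and macrophages, 24 hours of chemical exposure. M-CSF quantified by ELISA, with parallel SRB total-protein staining for cytotoxicity; activity fitted relative to DMSO.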

Where a structure was tested more than once in an assay, its records may differ in their call. The source made the active and inactive calls. How the source made its calls: active means hit-call score of the fitted dose curve at least 0.9, where 1 is the maximum; inactive means score below 0.9.

Take `S=P(N1CC1)(N1CC1)N1CC1`: the result in [1] and in experiment [2] was inactive.

In the case of `O=S(=O)(O)CCC(F)(F)C(F)(F)C(F)(F)C(F)(F)C(F)(F)C(F)(F)F`, the outcome in [1], in [2], in experiment [3], in experiment [4], in [5] and in experiment [6] was inactive. In addition, the outcome in experiment [7], in experiment [8], in experiment [9], in [10], in experiment [11] and in experiment [12] was inactive. Also, the outcome (in experiment [13]; with KRT18 (gene 3875); in experiment [14]; in experiment [15]; in [16]; in [17]) was inactive. The result in experiment [18] and in experiment [19] was inactive.

Regarding `FC(F)C(F)(F)COCC1CO1` (stereo unspecified), the outcome in experiment [1], in experiment [2], in [3], in experiment [4], in experiment [5] and in experiment [6] was inactive. Moreover, the result in experiment [7], in experiment [8], in [9], in [10], in [11] and in experiment [12] was inactive. Besides, the outcome (in [13]; with KRT18 (gene 3875); in [14]; in [15]; in experiment [16]; in experiment [17]) was inactive. Moreover, the result in experiment [18] and in experiment [19] was inactive.

In general, AC50 refers to the concentration giving half of the maximal activity seen. Regarding `OC(O)(C(F)C(O)(O)C(F)(F)F)C(F)(F)F`, the result in experiment [1], in experiment [2], in experiment [3], in experiment [4], in experiment [5] and in [6] was inactive. Moreover, the result in [7], in experiment [8], in experiment [9], in [10], in experiment [11] and in [12] was inactive. For the same molecule, the result (in experiment [13]; with KRT18 (gene 3875); in experiment [14]; in experiment [15]; in experiment [16]; in [17]) was inactive. Also, the outcome in experiment [18] and in experiment [19] was inactive. Also, the AC50 in [2] was 0.991 µM (active); in [10] it was 50.1 µM (active); in experiment [13], 22 µM (active).

`NCC(F)(F)C(F)(F)C(F)(F)C(F)(F)F`: the outcome in [1], in [2], in [3], in experiment [4], in [5] and in [6] was inactive. Moreover, the result in [7], in [8], in experiment [9], in experiment [10], in [11] and in experiment [12] was inactive. In addition, the outcome (in experiment [13]; with KRT18 (gene 3875); in experiment [14]; in experiment [15]; in [16]; in experiment [17]) was inactive. Moreover, the result in experiment [18] and in experiment [19] was inactive. In addition, the AC50 in [2] is 0.307 µM (active).

Take `FC(F)(F)COC(OCC(F)(F)F)OCC(F)(F)F`: the result in [1], in experiment [2], in [3], in [4], in experiment [5] and in experiment [6] was inactive. The outcome in experiment [7], in [8], in experiment [9], in [10], in experiment [11] and in [12] was inactive. Besides, the result (in [13]; in the experiment with KRT18 (gene 3875); in [14]; in experiment [15]; in [16]; in experiment [17]) was inactive. Besides, the result in experiment [18] and in experiment [19] was inactive.
